# Source: PubChem BioAssay (Tox21)
# Records with an inconclusive call do not appear. Where a call stands in place of a potency, no number is given. Calls of active or inactive are those of the source. Unless noted, the call rests on the fitted dose curve; in most records, active means well fitted curve in the direction sought with a large enough effect in the repeat runs; inconclusive means weak or mixed curves; inactive means no such curve, though single readings can be large; an effect the other way counts as inactive or inconclusive.
# Columns and labels:
# [1] = qHTS assay for small molecule agonists of the p53 signaling pathway (AID 651631; calls by dose curve; further: nearly all actives have a fitted effect of over 15% in size; further: potency means the concentration at half of the fitted maximal effect)
# In short: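 HCT-116 p53RE-bla reporter line, 16 h compound treatment at 37 °C, then fluorescence after 2 h with B/G FRET substrate.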
# [2] = qHTS assay for small molecules that induce genotoxicity in human embryonic kidney cells expressing luciferase-tagged ATAD5 (AID 651632); further: nearly all actives have a fitted effect of over 15% in size; further: potency means the concentration at half of the fitted maximal effect
# In short: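 Genotoxicity read-out via ATAD5-luciferase: HEK293T cells, 16 hr compound incubation at 37C, Amplite detection.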
# [3] = qHTS assay for small molecule agonists of the p53 signaling pathway - cell viability (AID 651633; calls by dose curve;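 further: p53RE-bla HCT reporter cells with a stable beta-lactamase p53 reporter; series mostly up to about 83 µM; nearly all actives have a fitted effect of over 30% in size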)
# In short: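 p53RE-bla cells were treated with compound for 16 hours at 37 C. Cytotoxicity was then measured as CellTiter-Glo luminescence after 30 min at room temperature.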
# [4] = qHTS assay for small molecules that induce genotoxicity in human embryonic kidney cells expressing luciferase-tagged ATAD5 - cell viability (AID 651634; calls by dose curve; further: nearly all actives have a fitted effect of over 25% in size; further: potency means the concentration at half of the fitted maximal effect)
# In short: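 Live-cell protease activity (CellTiter-Fluor, fluorescence) indicates viability. HEK293T cells with luciferase-tagged ATAD5; 15.5 hr compound treatment at 37C.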
# [5] = qHTS assay for small molecule disruptors of the mitochondrial membrane potential - cell viability (AID 720634; calls by dose curve;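 further: human HepG2 liver cancer cells; series mostly up to about 83 µM; nearly all actives have a fitted effect of over 20% in size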)
# In short: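 Human hepatoma HepG2 cells were treated for 1 hr with test chemicals, then given m-MPI dye and CellTiter-Glo. Cell viability reflects luminescence proportional to cellular ATP.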
# [6] = qHTS assay for small molecule disruptors of the mitochondrial membrane potential (AID 720635); further: potency means the concentration at half of the fitted maximal effect
# In short: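 HepG2 cells exposed to compound 1 hr at 37C, then Mito-MPS dye 30 min. Ratio read of aggregate (540/590 nm) versus monomer (490/535 nm) fluorescence.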
# [7] = qHTS assay to test for compound auto fluorescence at 590 nm (red) in HepG2 cells (AID 720674)
# In short: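 HepG2 cells, 2,000 per well in MEM with 10% FBS, attached overnight at 37 C, then got 23 nL compound or DMSO. After 1 hr at 37 C, 5% CO2, red fluorescence was read at 540/590 nm against Rose Bengal sodium as reference.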
# [8] = qHTS assay to test for compound auto fluorescence at 535 nm (green) in HepG2 cells (AID 720675)
# [9] = qHTS assay to test for compound auto fluorescence at 460 nm (blue) in HEK293 cells (AID 720678)
# In short: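 HEK293 cells (2,000 per well, medium with 10% dialyzed FBS) attached for 4-5 hr at 37C, then received compound and stood overnight at 37C, 5% CO2. Blue fluorescence was read at Ex/Em 405/460 nm and expressed relative to triamterene.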
# [10] = qHTS assay to test for compound auto fluorescence at 590 nm (red) in HEK293 cells (AID 720679)
# In short: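 HEK293 cells (2,000/well, medium with 10% dialyzed FBS) attached for 4-5 hr at 37C, received 23 nL compound and were incubated overnight at 37C, 5% CO2. Red fluorescence was then read at 540/590nm Ex/Em, referenced to Rose Bengal sodium.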
Compound,Potency [1],Potency [2],Potency [3],Potency [4],Potency [5],Potency [6],outcome [7],outcome [8],outcome [9],outcome [10],"fluorescence, relative to Rose Bengal [7]","fluorescence, % of fluorescein control [8]","fluorescence, % of triamterene [9]","fluorescence, % of fluorescent control [10]"
C=CC1CO1 (stereo unspecified),inactive,inactive,inactive,inactive,inactive,inactive,inactive,inactive,inactive,inactive,,,,
OCc1c2ccccc2cc2ccccc12,inactive,inactive,inactive,inactive,inactive,30.7 µM (active),inactive,inactive,inactive,inactive,,,,
CC(=O)OC(C)OC(C)=O,inactive,inactive,inactive,inactive,inactive,inactive,inactive,inactive,inactive,inactive,,,,
CCC(=O)O[C@]1(C(=O)SCF)[C@H](C)C[C@H]2[C@@H]3C[C@H](F)C4=CC(=O)C=C[C@]4(C)[C@@]3(F)[C@@H](O)C[C@@]21C,inactive,inactive,inactive,inactive,inactive,7.17 µM (active),,,,,-0.521% [at 18.6 µM] (inactive),0.0108% [at 18.6 µM] (inactive),0.0153% [at 18.6 µM] (inactive),-0.0536% [at 18.6 µM] (inactive)
Cc1c(C(=O)NCCO)[n+](=O)c2ccccc2n1[O-],inactive,inactive,inactive,inactive,inactive,inactive,inactive,inactive,inactive,inactive,,,,
CC(C)C(=O)OC/C=C/c1ccccc1,inactive,inactive,inactive,inactive,inactive,inactive,inactive,inactive,inactive,inactive,,,,
FC(F)(F)C(Cl)(Cl)Cl,inactive,inactive,inactive,inactive,inactive,inactive,inactive,inactive,inactive,inactive,,,,
OCc1ccccc1O,inactive,inactive,inactive,inactive,inactive,inactive,inactive,inactive,inactive,inactive,,,,
Cc1cc(S(=O)(=O)O)c(N)cc1Cl,inactive,inactive,inactive,inactive,inactive,inactive,inactive,inactive,inactive,inactive,,,,
CC(C)S,inactive,inactive,inactive,inactive,inactive,inactive,inactive,inactive,inactive,inactive,,,,
CC(C)(C)c1cccc(O)c1,inactive,inactive,inactive,inactive,inactive,48.6 µM (active),inactive,inactive,inactive,inactive,,,,
CC(C)(C)c1ccc(OC(=O)c2ccccc2O)cc1,inactive,21.7 µM (active),inactive,inactive,inactive,24.3 µM (active),inactive,inactive,inactive,inactive,,,,
CCOC(=O)[C@H](CCc1ccccc1)N[C@@H](C)C(=O)N1Cc2cc(OC)c(OC)cc2C[C@H]1C(=O)O,inactive,inactive,inactive,inactive,inactive,inactive,inactive,inactive,inactive,inactive,,,,
CN(C)Cc1ccccc1,inactive,inactive,inactive,inactive,inactive,inactive,inactive,inactive,inactive,inactive,,,,
CCN(O)CC,inactive,inactive,inactive,inactive,inactive,inactive,inactive,inactive,inactive,inactive,,,,
OCCN(CCO)CCN(CCO)CCO,inactive,inactive,inactive,inactive,inactive,inactive,inactive,inactive,inactive,inactive,,,,
FC(F)(F)c1ccccc1,inactive,inactive,inactive,inactive,inactive,inactive,inactive,inactive,inactive,inactive,,,,
CCCC1CCC(=O)O1 (stereo unspecified),inactive,inactive,inactive,inactive,inactive,inactive,inactive,inactive,inactive,inactive,,,,
CCN(CC)C(=O)N(CC)CC,inactive,inactive,inactive,inactive,inactive,inactive,inactive,inactive,inactive,inactive,,,,
O=C(O)c1ccccc1Nc1cc(Cl)ccc1C(=O)O,inactive,inactive,inactive,inactive,inactive,inactive,inactive,inactive,inactive,inactive,,,,
O=C(O)c1cccc(Cl)c1Cl,inactive,inactive,inactive,inactive,inactive,inactive,inactive,inactive,inactive,inactive,,,,
Cc1ccccc1C(=O)Nc1ccc(C(=O)N2CCCC(O)c3cc(Cl)ccc32)c(C)c1 (stereo unspecified),inactive,inactive,inactive,inactive,inactive,10.6 µM (active),inactive,inactive,inactive,inactive,,,,
CCCCc1ccc2nc(NC(=O)OC)[nH]c2c1,0.0507 µM (active),0.804 µM (active),inactive,0.0902 µM (active),inactive,0.254 µM (active),,,,,-0.46% [at 18.6 µM] (inactive),0.0726% [at 18.6 µM] (inactive),-0.014% [at 18.6 µM] (inactive),0.021% [at 18.6 µM] (inactive)

Compound,Potency [1],Potency [2],Potency [3],Potency [4],Potency [5],Potency [6],outcome [7],outcome [8],outcome [9],outcome [10],"fluorescence, relative to Rose Bengal [7]","fluorescence, % of fluorescein control [8]","fluorescence, % of triamterene [9]","fluorescence, % of fluorescent control [10]"
CCCCCCCCCC/C=C/C#N,inactive,inactive,inactive,inactive,inactive,inactive,inactive,inactive,inactive,inactive,,,,
Cc1ccc(C=O)s1,inactive,inactive,inactive,inactive,inactive,inactive,inactive,inactive,inactive,inactive,,,,
CCOC(=O)C(Br)c1ccccc1 (stereo unspecified),inactive,inactive,inactive,inactive,inactive,inactive,inactive,inactive,inactive,inactive,,,,
NC/C=C/C(=O)O,inactive,inactive,inactive,inactive,inactive,inactive,inactive,inactive,inactive,inactive,,,,
C[C@@H]1CN(c2c(F)c(N)c3c(=O)c(C(=O)O)cn(C4CC4)c3c2F)C[C@H](C)N1,inactive,inactive,inactive,inactive,inactive,inactive,inactive,inactive,inactive,inactive,,,,
CC1=C(O)C(=O)OC1C (stereo unspecified),inactive,inactive,inactive,inactive,inactive,inactive,inactive,inactive,inactive,inactive,,,,
CCOc1ccccc1N,inactive,inactive,inactive,inactive,inactive,inactive,inactive,inactive,inactive,inactive,,,,
CN1CCN(c2c(F)cc3c(=O)c(C(=O)O)cn4c3c2SCC4)CC1,inactive,inactive,inactive,inactive,inactive,inactive,inactive,inactive,inactive,inactive,,,,
COc1ccccc1N1CCN(CCCNc2cc(=O)n(C)c(=O)n2C)CC1,inactive,inactive,inactive,inactive,inactive,inactive,inactive,inactive,inactive,inactive,,,,
CC(C)C1=CC2=CC[C@@H]3[C@](C)(CCC[C@@]3(C)C(=O)O)[C@H]2CC1,inactive,inactive,inactive,inactive,inactive,inactive,inactive,inactive,inactive,inactive,,,,
CC(C)(CO)[C@@H](O)C(=O)NCCC(=O)O,inactive,inactive,inactive,inactive,inactive,inactive,inactive,inactive,inactive,inactive,,,,
CC(C)CC(=O)OCc1ccccc1,inactive,inactive,inactive,inactive,inactive,inactive,inactive,inactive,inactive,inactive,,,,
CC1=CC(=O)CC(C)(C)C1=O,inactive,inactive,inactive,inactive,inactive,,inactive,inactive,inactive,inactive,,,,
CCOC(=O)c1ccccc1O,inactive,inactive,inactive,inactive,inactive,inactive,inactive,inactive,,inactive,,,,
O=C(O[C@@H](C(=O)O)[C@@H](OC(=O)c1ccccc1)C(=O)O)c1ccccc1,inactive,inactive,inactive,inactive,inactive,inactive,inactive,inactive,,inactive,,,,
C=CCCCCCCCCO,inactive,inactive,inactive,inactive,inactive,,inactive,inactive,inactive,inactive,,,,
CN(CC1(C)CCCO1)S(=O)(=O)c1ccc(Cl)c(S(N)(=O)=O)c1 (stereo unspecified),inactive,inactive,inactive,inactive,inactive,inactive,,inactive,inactive,inactive,,,,
COC(=O)C(C)O (stereo unspecified),inactive,inactive,inactive,inactive,inactive,inactive,inactive,inactive,,inactive,,,,
CCCCC1CCC(=O)O1 (stereo unspecified),inactive,inactive,inactive,inactive,inactive,inactive,inactive,inactive,,inactive,,,,
FC(F)(F)C(F)(F)C(F)(F)C(F)(F)C(F)(F)C(F)(F)C(F)(F)C(F)(F)Br,inactive,inactive,inactive,inactive,inactive,inactive,inactive,inactive,,inactive,,,,
CCCCCCC,inactive,inactive,inactive,inactive,inactive,inactive,inactive,inactive,inactive,inactive,,,,
COC(=O)c1ccc2cc(C(=O)OC)ccc2c1,inactive,inactive,inactive,inactive,inactive,,,,,,0.064% [at 18.6 µM] (inactive),-0.0327% [at 18.6 µM] (inactive),-0.0093% [at 18.6 µM] (inactive),0.496% [at 18.6 µM] (inactive)
